Experimental data published in PubChem BioAssay (NCI).
About 83,000 compounds went through this panel and 20% of them were active in at least one assay; those are over-represented in the sample as a whole.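 Interpretation: 100, growth as untreated; towards 0, rising growth inhibition; 0, no net growth; 0 to -100, cell death. Compounds scoring below 10 were considered active.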 The source made the active and inactive calls.

Tests used:
Experiment in all cases: NCI-60 one-dose screen, 48 h (100 = growth as untreated, 0 = no growth, -100 = all killed)
Conditions in all cases: 10 µM unless noted
DU-145 prostate = system: DU-145 prostate
K-562 leukemia = system: K-562 leukemia
MALME-3M melanoma = system: MALME-3M melanoma
MDA-MB-231 breast = system: MDA-MB-231 breast
RXF 393 renal = system: RXF 393 renal
SF-268 CNS = system: SF-268 CNS
SF-295 CNS = system: SF-295 CNS
SF-539 CNS = system: SF-539 CNS
UACC-257 melanoma = system: UACC-257 melanoma
M14 melanoma = system: M14 melanoma

Measured: growth

O=C(O)c1ccc2nc(-c3ccc(OCCCCCOc4ccc(-c5nc6ccc(C(=O)O)cc6[nH]5)cc4)cc3)[nH]c2c1
inactive: DU-145 prostate 120% | K-562 leukemia 77.6% | MALME-3M melanoma 173% | MDA-MB-231 breast 105% | SF-268 CNS 156% | SF-295 CNS 123% | SF-539 CNS 108% | UACC-257 melanoma 78.8% | M14 melanoma 94.1%
active: RXF 393 renal -11.8%

COc1ccc(-c2nn(-c3ccc(NC(=O)Nc4ccc(Cl)c(C(F)(F)F)c4)cc3)cc2-c2ccncc2)cc1Cl
active: MALME-3M melanoma 2.95% | MDA-MB-231 breast -52.1% | RXF 393 renal -68.3% | SF-295 CNS -25.9% | SF-539 CNS -1.2% | UACC-257 melanoma -5.92% | M14 melanoma -4.4%
inactive: DU-145 prostate 20.5% | K-562 leukemia 10.3% | SF-268 CNS 19%

COc1ccc(/C=C/C(=O)c2ccc(-n3cc(CN4CCN(c5cc6c(cc5F)c(=O)c(C(=O)O)cn6C5CC5)CC4)nn3)cc2)cc1OC
inactive: DU-145 prostate 45.8% | MALME-3M melanoma 57.5% | MDA-MB-231 breast 55.4% | SF-268 CNS 59.5% | SF-295 CNS 67.5% | UACC-257 melanoma 62% | M14 melanoma 28.2%
active: K-562 leukemia 7.81% | RXF 393 renal 4.51% | SF-539 CNS 7.09%

Cc1cn([C@]2(CF)O[C@H](CO)C2C)c(=O)[nH]c1=O (stereo not given in full)
inactive: DU-145 prostate 124% | K-562 leukemia 104% | MALME-3M melanoma 113% | MDA-MB-231 breast 116% | RXF 393 renal 101% | SF-268 CNS 112% | SF-295 CNS 121% | SF-539 CNS 110% | UACC-257 melanoma 103% | M14 melanoma 118%

COc1ccc(Cl)cc1NC(=O)c1cc2c([nH]1)-c1nc(NC(=O)C(C)(C)C)sc1CC2
active: SF-539 CNS -14.6%
inactive: DU-145 prostate 59.9% | K-562 leukemia 10.6% | MALME-3M melanoma 74.1% | MDA-MB-231 breast 33.1% | RXF 393 renal 99% | SF-268 CNS 45.3% | SF-295 CNS 84.2% | UACC-257 melanoma 94.4% | M14 melanoma 71.7%

COc1ccc2c(c1)OC(N)=C(C#N)C2c1ccc(F)cc1 (stereo not given)
inactive: DU-145 prostate 36.8% | K-562 leukemia 12% | MALME-3M melanoma 61.6% | MDA-MB-231 breast 56.7% | RXF 393 renal 16.1% | SF-268 CNS 47.1% | SF-295 CNS 23.4% | SF-539 CNS 19.2% | UACC-257 melanoma 51.7% | M14 melanoma 14.1%

O=S(c1ccccc1)c1ccc2nnnn2n1 (stereo not given)
inactive: DU-145 prostate 105% | MALME-3M melanoma 103% | MDA-MB-231 breast 104% | RXF 393 renal 117% | SF-268 CNS 97.1% | SF-295 CNS 102% | SF-539 CNS 102% | UACC-257 melanoma 99.6% | M14 melanoma 99%
active: K-562 leukemia -9.22%

COc1ccc(CCNC=O)cc1OC
inactive: DU-145 prostate 102% | K-562 leukemia 115% | MALME-3M melanoma 90% | MDA-MB-231 breast 112% | RXF 393 renal 87.9% | SF-268 CNS 104% | SF-295 CNS 103% | SF-539 CNS 91.5% | UACC-257 melanoma 108% | M14 melanoma 100%

COc1ccc(-n2c(-c3ccc(NC(=O)CCCl)cc3)nnc2-c2cc(OC)c(OC)c(OC)c2)cc1
active: RXF 393 renal 8.38%
inactive: DU-145 prostate 22.7% | K-562 leukemia 49.8% | MALME-3M melanoma 71.4% | MDA-MB-231 breast 53.2% | SF-268 CNS 78.6% | SF-295 CNS 53.1% | SF-539 CNS 41.5% | UACC-257 melanoma 52.1% | M14 melanoma 59.5%

NN=C(c1ccc(Cl)cc1)c1ccc(Cl)cc1
inactive: DU-145 prostate 116% | K-562 leukemia 105% | MALME-3M melanoma 121% | MDA-MB-231 breast 106% | RXF 393 renal 109% | SF-268 CNS 96.6% | SF-295 CNS 91.1% | SF-539 CNS 104% | UACC-257 melanoma 94.5% | M14 melanoma 106%

CC/C(=C(\CC)c1ccc(OCCN(CC)CC)cc1)c1ccc(OCCN(CC)CC)cc1
active: MALME-3M melanoma -42.8% | MDA-MB-231 breast 5.07% | RXF 393 renal -4.27% | SF-295 CNS -13.9% | SF-539 CNS -35% | UACC-257 melanoma -51.8% | M14 melanoma -0.0375%
inactive: DU-145 prostate 73.9% | K-562 leukemia 12.7% | SF-268 CNS 55.2%
